Experimental data: PubChem BioAssay (NCATS)
Values joined by “and” are separate entries in the source; they are usually repeats but may differ in a detail not shown here. Equal entries are not always repeated. Unmarked numbers belong to inactive results. Inconclusive results are not listed. A call without a number means that no potency is given here. Active and inactive are the calls of the source. Unless noted, the call rests on the fitted dose curve; in most records, active means well fitted curve in the direction sought with a large enough effect; inconclusive means small, poorly fitted or top-dose-only effect, or another doubt; inactive means no such curve, though single readings can be large; an effect the other way counts as inactive or inconclusive.

What was measured:
[1] = biological target: 3',5'-cyclic-AMP phosphodiesterase 4B (Homo sapiens) (UniProt Q07343); experiment: qHTS Assay for Inhibitors of PDE-IV (AID 607; active means well fitted activation curve with a large enough effect in the main read-out, with a control signal flat, not every such curve was filed as active; further: potency means the concentration at half of the fitted maximal effect)
Sequence of 3',5'-cyclic-AMP phosphodiesterase 4B (Homo sapiens) (Q07343 whole entry, looked up): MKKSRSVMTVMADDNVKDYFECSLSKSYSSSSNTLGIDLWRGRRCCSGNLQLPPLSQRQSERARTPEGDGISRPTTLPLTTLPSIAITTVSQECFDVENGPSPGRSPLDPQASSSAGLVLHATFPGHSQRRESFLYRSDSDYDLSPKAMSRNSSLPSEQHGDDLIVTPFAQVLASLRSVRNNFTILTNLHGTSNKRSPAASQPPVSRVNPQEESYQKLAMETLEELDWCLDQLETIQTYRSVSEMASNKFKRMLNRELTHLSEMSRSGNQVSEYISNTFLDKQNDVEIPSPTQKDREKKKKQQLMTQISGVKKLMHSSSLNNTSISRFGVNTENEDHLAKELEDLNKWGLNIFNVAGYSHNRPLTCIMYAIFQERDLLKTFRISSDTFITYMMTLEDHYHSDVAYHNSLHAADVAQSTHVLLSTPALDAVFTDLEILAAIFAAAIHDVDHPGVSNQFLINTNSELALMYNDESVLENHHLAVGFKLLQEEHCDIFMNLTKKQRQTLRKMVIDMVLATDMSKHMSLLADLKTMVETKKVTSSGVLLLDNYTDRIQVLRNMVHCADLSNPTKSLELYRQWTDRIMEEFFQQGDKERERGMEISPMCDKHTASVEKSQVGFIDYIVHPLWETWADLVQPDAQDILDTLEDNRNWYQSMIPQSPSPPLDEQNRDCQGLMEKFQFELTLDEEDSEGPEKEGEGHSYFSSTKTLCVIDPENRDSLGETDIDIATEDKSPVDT
In short: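 Live HEK293 cells with a modified cyclic nucleotide-gated (CNG) channel report intracellular cAMP via membrane-potential dye fluorescence (ex 535/em 590 nm). Endogenous PDE-IV was targeted. Compounds were tested at up to 22.9 uM final; RO 20-1724 100 uM served as control.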

[2] = biological target: Guanine nucleotide-binding protein G(i) subunit alpha-1 (Homo sapiens) (UniProt P63096); experiment: qHTS Assay for Inhibitors of RGS12 GoLoco Motif Activity (Green Fluorophore) (AID 879);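 further: negative values mean loss of peptide binding seen as reduced polarization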
Sequence of Guanine nucleotide-binding protein G(i) subunit alpha-1 (Homo sapiens) (P63096 whole entry, looked up): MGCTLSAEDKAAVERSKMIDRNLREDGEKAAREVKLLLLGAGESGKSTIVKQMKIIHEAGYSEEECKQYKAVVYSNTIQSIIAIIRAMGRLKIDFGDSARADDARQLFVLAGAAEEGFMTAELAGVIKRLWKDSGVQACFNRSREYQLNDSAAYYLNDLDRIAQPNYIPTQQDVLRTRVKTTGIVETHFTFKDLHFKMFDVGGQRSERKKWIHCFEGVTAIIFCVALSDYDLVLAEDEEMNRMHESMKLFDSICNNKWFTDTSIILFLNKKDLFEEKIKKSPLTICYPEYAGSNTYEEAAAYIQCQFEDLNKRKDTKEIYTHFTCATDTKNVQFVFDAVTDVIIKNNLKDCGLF
In short: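 Fluorescence polarization assay: 50 nM Gαi1 with 10 nM FITC-labeled RGS12 GoLoco peptide in 10 mM Tris pH 7.5, 150 mM NaCl, 0.1 mM GDP, 0.05% NP40, 10 min at room temperature with compound.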

[3] = biological target: Cytochrome P450 3A4 (Homo sapiens) (UniProt P08684); experiment: qHTS Assay for Inhibitors and Substrates of Cytochrome P450 3A4 (AID 884); further: nearly all actives have a fitted effect of over 50% in size; further: potency means the concentration at half of the fitted maximal effect
Sequence of Cytochrome P450 3A4 (Homo sapiens) (P08684 whole entry, looked up): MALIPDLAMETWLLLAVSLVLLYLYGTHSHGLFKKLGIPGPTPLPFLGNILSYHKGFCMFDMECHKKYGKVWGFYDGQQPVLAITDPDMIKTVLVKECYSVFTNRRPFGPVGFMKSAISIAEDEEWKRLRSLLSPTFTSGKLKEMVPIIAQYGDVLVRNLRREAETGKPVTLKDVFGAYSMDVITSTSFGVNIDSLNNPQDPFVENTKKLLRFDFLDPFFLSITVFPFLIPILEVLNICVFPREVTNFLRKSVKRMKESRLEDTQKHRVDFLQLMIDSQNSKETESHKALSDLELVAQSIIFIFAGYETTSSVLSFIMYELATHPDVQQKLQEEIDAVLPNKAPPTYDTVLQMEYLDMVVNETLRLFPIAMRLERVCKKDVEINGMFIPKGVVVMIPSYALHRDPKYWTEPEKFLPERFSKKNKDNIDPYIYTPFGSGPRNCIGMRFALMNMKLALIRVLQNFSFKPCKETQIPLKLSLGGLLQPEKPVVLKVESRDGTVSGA
In short: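 20 nM human CYP3A4 with 25 uM Luciferin-PPXE (at KM) in 200 mM KPO4, preincubated 10 min with compound; NADPH regeneration started a 60 min RT reaction. Luciferin detected by luminescence, normalized to 57 uM ketoconazole as full inhibition.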

[4] = biological target: Cytochrome P450 3A4 (Homo sapiens) (UniProt P08684); experiment: qHTS Assay for Activators of Cytochrome P450 3A4 (AID 885); further: nearly all actives have a fitted effect of over 65% in size; further: potency means the concentration at half of the fitted maximal effect
In short: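 Quantitative HTS format: compounds preincubated with 20nM human CYP3A4 and Luciferin-PPXE substrate at KM, reaction started by NADPH regeneration, stopped after 60 min, luciferase luminescence read 20 min later.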

[5] = biological target: Cytochrome P450 2C9 (Homo sapiens) (UniProt P11712); experiment: qHTS Assay for Inhibitors and Substrates of Cytochrome P450 2C9 (AID 883); further: nearly all actives have a fitted effect of over 60% in size; further: potency means the concentration at half of the fitted maximal effect
Sequence of Cytochrome P450 2C9 (Homo sapiens) (P11712 whole entry, looked up): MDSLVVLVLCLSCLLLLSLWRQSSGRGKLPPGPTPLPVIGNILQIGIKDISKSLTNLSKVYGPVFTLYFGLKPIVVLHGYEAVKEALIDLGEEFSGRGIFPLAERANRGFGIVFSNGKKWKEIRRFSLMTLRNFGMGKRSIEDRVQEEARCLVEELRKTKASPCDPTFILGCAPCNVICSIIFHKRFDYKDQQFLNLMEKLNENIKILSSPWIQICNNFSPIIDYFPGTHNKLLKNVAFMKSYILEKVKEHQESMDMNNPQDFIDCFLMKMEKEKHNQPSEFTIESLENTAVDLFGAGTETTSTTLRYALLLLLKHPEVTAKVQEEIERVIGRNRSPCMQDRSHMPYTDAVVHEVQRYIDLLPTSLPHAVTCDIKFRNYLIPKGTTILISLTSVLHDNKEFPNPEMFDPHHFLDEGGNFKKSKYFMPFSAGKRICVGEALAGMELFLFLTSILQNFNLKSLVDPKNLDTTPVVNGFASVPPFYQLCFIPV
In short: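 Human CYP2C9 (10nM) hydroxylated Luciferin-H (100uM, at its KM) to luciferin in 25mM KPO4. Compound was preincubated 10 min at 37C, then NADPH regeneration started a 60 min reaction at 37C. Luminescence was read after detection reagent, normalized to 57uM sulphaphenazole.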

[6] = biological target: Cytochrome P450 2D6 (Homo sapiens) (UniProt P10635); experiment: qHTS Assay for Inhibitors and Substrates of Cytochrome P450 2D6 (AID 891); further: nearly all actives have a fitted effect of over 60% in size; further: potency means the concentration at half of the fitted maximal effect
Sequence of Cytochrome P450 2D6 (Homo sapiens) (P10635 whole entry, looked up): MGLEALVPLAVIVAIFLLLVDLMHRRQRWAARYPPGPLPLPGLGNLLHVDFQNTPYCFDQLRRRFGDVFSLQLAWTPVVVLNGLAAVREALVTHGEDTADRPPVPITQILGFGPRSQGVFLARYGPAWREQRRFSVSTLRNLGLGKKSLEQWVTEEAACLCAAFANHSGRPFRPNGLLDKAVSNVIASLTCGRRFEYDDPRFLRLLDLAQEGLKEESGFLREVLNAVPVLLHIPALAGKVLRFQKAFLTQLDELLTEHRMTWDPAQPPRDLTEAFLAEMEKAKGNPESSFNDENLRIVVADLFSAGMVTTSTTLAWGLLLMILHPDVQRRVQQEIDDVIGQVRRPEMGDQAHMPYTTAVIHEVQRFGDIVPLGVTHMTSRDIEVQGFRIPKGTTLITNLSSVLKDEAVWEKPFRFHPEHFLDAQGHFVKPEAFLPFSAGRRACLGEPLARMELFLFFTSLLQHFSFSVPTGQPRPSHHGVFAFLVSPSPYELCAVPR
In short: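 Human CYP2D6 (5 nM) with 30 uM Luciferin-ME EGE (at Km) in 100 mM KPO4, compound preincubated 10 min, then NADPH regeneration system for 60 min at room temperature. Luciferin read by luminescence; normalized to 1.43 uM quinidine.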

Nc1ncnc2c1c(-c1ccc(Oc3ccccc3)cc1)cn2C1CCCC1
Potency [1]: inactive | Potency [2]: inactive | Potency [3]: inactive | Potency [4]: 3.16 µM (active)

O=c1[nH]ccc2c(O)cccc12
Potency [1]: inactive | Potency [2]: inactive | Potency [5]: inactive | Potency [4]: inactive

COc1cc(/C=C(\C#N)C(=O)c2ccc(O)c(O)c2)cc(I)c1O
Potency [1]: inactive | Potency [2]: inactive | Potency [5]: 0.501 µM (active) | Potency [4]: inactive

C[C@H](NC(=O)/C(C#N)=C/c1ccc(O)c(O)c1)c1ccccc1
Potency [1]: inactive | Potency [2]: inactive | Potency [5]: inactive | Potency [3]: 3.16 µM (active) | Potency [4]: inactive | Potency [6]: inactive

O=C(OCCN1CCOCC1)C1(c2ccccc2)CCCCC1
Potency [1]: inactive | Potency [2]: inactive | Potency [3]: 3.16 µM (active) and 1.58 µM (active) | Potency [4]: inactive

CC(=O)NCCc1c[nH]c2ccc(O)cc12
Potency [1]: inactive | Potency [2]: inactive | Potency [4]: inactive

COc1ccc2c(c1)c(CC(=O)O)c(C)n2C(=O)c1ccccc1
Potency [1]: inactive | Potency [2]: inactive | Potency [6]: inactive

CC(C)(CO)Cc1cc(C(C)(C)C)c(O)c(C(C)(C)C)c1
Potency [1]: inactive | Potency [2]: inactive | Potency [3]: 2.51 µM (active) | Potency [4]: inactive | Potency [6]: inactive

NC(=Nc1ccccc1)NC(=O)c1nc(Cl)c(N)nc1N
Potency [1]: inactive | Potency [2]: inactive | Potency [4]: inactive

CNCCNS(=O)(=O)c1cccc2cnccc12
Potency [1]: inactive | Potency [2]: inactive | Potency [4]: inactive

CCc1ccc2c(-c3cccc(Cl)c3)nc(=O)n(CC)c2n1
Potency [1]: 0.012 µM (active) | Potency [4]: inactive

[Li+]
Potency [1]: inactive | Potency [2]: inactive | Potency [4]: inactive

N=C(N)SCCc1cnc[nH]1
Potency [1]: inactive | Potency [2]: inactive | Potency [4]: inactive | Potency [6]: 6.31 µM (active)

C[C@](Cc1ccc(O)c(O)c1)(NN)C(=O)O
Potency [1]: inactive | Potency [5]: inactive | Potency [6]: inactive

O=c1onc2n1-c1cc(Br)ccc1OC2
Potency [1]: inactive | Potency [2]: inactive | Potency [4]: inactive

N[C@H](C(=O)O)[C@H](O)C(=O)O
Potency [1]: inactive | Potency [2]: inactive | Potency [4]: inactive

COc1cc2c(CCNC(C)=O)c[nH]c2cc1O
Potency [1]: inactive | Potency [2]: inactive | Potency [4]: inactive

O=C(N[C@@H](Cc1ccccc1)C(=O)CCl)OCc1ccccc1
Potency [1]: inactive | Potency [2]: inactive | Potency [4]: inactive

c1ccc2nc(C3=NCCN3)ccc2c1
Potency [1]: inactive | Potency [2]: inactive | Potency [4]: inactive

CCCCOC(=O)NS(=O)(=O)c1sc(CC(C)C)cc1-c1ccc(Cn2c(CC)nc3c(C)cc(C)nc32)cc1
Potency [1]: inactive | Potency [2]: inactive | Potency [3]: 3.16 µM (active) | Potency [4]: inactive

O=C(O)c1ccccc1Nc1ccccc1
Potency [1]: inactive | Potency [2]: inactive | Potency [4]: inactive

COc1ccccc1N1CCN(CCCCNC(=O)c2ccc3ccccc3c2)CC1
Potency [1]: inactive | Potency [2]: inactive | Potency [4]: inactive | Potency [6]: 3.16 µM (active) and 3.98 µM (active)

COc1ccc(CCN(C)CCc2ccc(OC)c(OC)c2)cc1OC
Potency [1]: inactive | Potency [2]: inactive | Potency [4]: inactive

N#CC(C#N)=C(N)/C(C#N)=C/c1ccc(O)cc1
Potency [1]: inactive | Potency [2]: inactive | Potency [4]: inactive

C[C@H](O)C(=O)C1=Nc2c(nc(N)[nH]c2=O)NC1
Potency [1]: inactive | Potency [4]: inactive

O=c1[nH]c(=S)[nH]c(-c2ccccc2)c1Cc1c(O)ccc2ccccc12
Potency [1]: inactive | activity change, positive = activation [4]: -42.7% [at 11.4 µM]

Cc1nc2c(OCc3ccccc3)cccn2c1CC#N
Potency [1]: inactive | Potency [2]: inactive | Potency [4]: inactive

O=c1[nH]c2cc(Cl)ccc2c(O)c1-c1ccc(Oc2ccccc2)cc1
Potency [1]: inactive | Potency [2]: inactive | Potency [4]: inactive

NC1(C(=O)O)CCCCC1
Potency [1]: inactive | Potency [2]: inactive | Potency [6]: inactive

O=C(c1ccc2c(c1)OCCO2)N1CCCCC1
Potency [1]: inactive | Potency [5]: inactive | Potency [6]: inactive

Oc1cc(O)c2c(c1)O[C@H](c1ccc(O)c(O)c1)[C@@H](O)C2
Potency [1]: inactive | Potency [5]: inactive | Potency [3]: inactive | Potency [6]: inactive

COc1ccc2c(c1)c(CC(=O)O)c(C)n2Cc1ccc(Cl)cc1
Potency [1]: inactive | Potency [4]: inactive

c1ccc(CN2CCC3(CCCc4ccccc43)CC2)cc1
Potency [1]: inactive | Potency [2]: inactive | Potency [3]: inactive | Potency [4]: 25.1 µM (active) | Potency [6]: 0.251 µM (active)

Nc1ncnc2c1ncn2C1CCCC1
Potency [1]: inactive | Potency [2]: inactive | Potency [4]: inactive

CN(C)S(=O)(=O)c1ccc2c(c1)/C(=C/c1cc3c([nH]1)CCCC3)C(=O)N2
Potency [1]: inactive | Potency [2]: inactive | Potency [3]: 5.01 µM (active) | Potency [4]: inactive

Cc1nc(N=Nc2ccc(C(=O)O)cc2)c(COP(=O)(O)O)c(C=O)c1O
Potency [1]: inactive | Potency [5]: inactive | Potency [4]: inactive

NC[C@@H]1O[C@H](c2ccccc2)Cc2c1ccc(O)c2O
Potency [1]: inactive | Potency [5]: 6.31 µM (active) | Potency [4]: inactive

COc1ccccc1N1CCN(CCCCN2C(=O)c3ccccc3C2=O)CC1
Potency [1]: inactive | Potency [2]: inactive | Potency [4]: inactive
